Results on eight molecules are retold here after PubChem BioAssay (NCI).

A short description of the assay: NCI Yeast Anticancer Drug Screen. Data for the mgt1 strain (AID 153). The following applies: S. cerevisiae mgt1 mutant growth inhibition, hits give high values. The procedure:
Growth inhibition of yeast strains with defined genetic alterations is measured as a screen for potential anti-cancer activity. Selected strains with alterations in DNA damage repair or cell cycle control were exposed to compounds and growth inhibition was measured relative to vehicle treated controls. The strain used in this assay is mgt1

Compounds without any hit were thinned out: in the full panel of roughly 79,000, 15% have a hit. A number with no mark means an inactive call. Calls of active or inactive are those of the source. Cut-off read from the data, not from the text of the source: active = growth inhibition above about 70%; inactive = the rest.

Take `COc1cc2c(cc1[N+](=O)[O-])C(=O)C(Br)(Br)CCC2`: the growth inhibition is, setting by setting: (at 1.2 µM) 50%; (at 3.7 µM) 73% (active); (at 11.0 µM) 100% (active); (at 33.0 µM) 99% (active); (at 100.0 µM) 97% (active).

For the molecule `S=C(S)NN1CCOCC1`, the growth inhibition (at 1.2 µM) is 52%; the growth inhibition (at 3.7 µM) is 39%; the growth inhibition (at 11.0 µM) is 30%; the growth inhibition (at 33.0 µM) is 21%; the growth inhibition (at 100.0 µM) is 18%.

`CCCCCCCC1(N=[N+]=[N-])C(=O)c2ccccc2N(C)C1=O` (stereo not given): the growth inhibition is -11% (at 1.2 µM); -18% (at 3.7 µM); -2% (at 11.0 µM); 51% (at 33.0 µM); 69% (at 100.0 µM).

Consider `CSC1=NNC(SC)=NN1`, for which the growth inhibition was 12% (at 1.2 µM); 14% (at 3.7 µM); 12% (at 11.0 µM); 83% (active) (at 33.0 µM); 99% (active) (at 100.0 µM).

As to `Cn1c(=O)c(-c2ccccc2)c(N=[N+]=[N-])c2ccccc21`, the growth inhibition was 1% (at 1.2 µM); 0% (at 3.7 µM); 32% (at 11.0 µM); 94% (active) (at 33.0 µM); 89% (active) (at 100.0 µM).

Take `CCOC(=O)C(NC(=O)c1ccccc1)(N1CCN(c2cc3c(cc2F)c(=O)c(C(=O)O)cn3C2CC2)CC1)C(F)(F)F` (stereo not given): the growth inhibition runs as follows: (at 1.2 µM) 1%; (at 3.7 µM) 1%; (at 11.0 µM) 0%; (at 33.0 µM) 1%; (at 100.0 µM) 2%.

Consider `C#CCCCc1ccccc1`, for which the growth inhibition by setting is: (at 1.2 µM) -19%; (at 3.7 µM) -14%; (at 11.0 µM) -7%; (at 33.0 µM) 16%; (at 100.0 µM) 91% (active).

In the case of `CCC(=O)OCCn1c2nc(=O)[nH]c(=O)c-2nc2cc(C)c(C)cc21`, the growth inhibition was -1% (at 1.2 µM); -8% (at 3.7 µM); 3% (at 11.0 µM); 75% (active) (at 33.0 µM); 88% (active) (at 100.0 µM).
